# In the supplement of paper PMC6555819:
# Tests used:
# Test in all cases: PBM binding z-score (relative to random genomic background probes); higher = stronger binding; sequences stand for … in GC…GCGATTGACAGCGTAGAATGAAGG
# [1] = system: FXR:RXRa (NR concentration 270 nM, RXRa partner concentration 90 nM)
# Summary of the method: (§1)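 Custom Agilent 4×180K protein-binding microarrays carried double-stranded probes, each with a 34-nt variable region. These regions held direct-repeat seeds, single-nucleotide variants, half-site ablations and random human genomic background sequences. Ligand-free nuclear receptor dimers were incubated on the arrays for 1 h, antibodies against each partner (one per run) detected binding, and scanned fluorescence was regression-normalized. Binding z-scores take the random background probes as reference.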
# [2] = system: LXRa:RXRa (NR concentration 270 nM, RXRa partner concentration 90 nM)
# Summary of the method: as §1
# [3] = system: LXRa homodimer (NR concentration 270 nM)
# Summary of the method: as §1
# [4] = system: LXRb:RXRa (NR concentration 270 nM, RXRa partner concentration 90 nM)
# Summary of the method: as §1
# [5] = system: LXRb homodimer (NR concentration 270 nM)
# Summary of the method: as §1
# [6] = system: PPARa:RXRa (NR concentration 270 nM, RXRa partner concentration 90 nM)
# Summary of the method: as §1
# [7] = system: PPARg:RXRa (NR concentration 180 nM, RXRa partner concentration 90 nM)
# Summary of the method: as §1
# [8] = system: PPARg:RXRa 270nM:90nM, anti-RXR (NR concentration 270 nM, RXRa partner concentration 90 nM)
# Summary of the method: as §1
# [9] = system: PPARg:RXRa 30nM:10nM, anti-RXR (NR concentration 30 nM, RXRa partner concentration 10 nM)
# Summary of the method: as §1
# [10] = system: PPARg:RXRa 90nM:30nM, anti-RXR (NR concentration 90 nM, RXRa partner concentration 30 nM)
# Summary of the method: as §1
# [11] = system: PPARg:RXRa DBDmut IVT, anti-RXR (DBD mutation: RXRa K156A/R161A, NR concentration 270 nM, RXRa partner concentration 90 nM)
# Summary of the method: as §1
# [12] = system: PPARg:RXRa IVT, anti-PPARg (NR concentration 270 nM, RXRa partner concentration 90 nM)
# Summary of the method: as §1
# [13] = system: PPARg DBDmut:RXRa IVT, anti-PPARg (DBD mutation: PPARg1 K132A/R137A, NR concentration 270 nM, RXRa partner concentration 90 nM)
# Summary of the method: as §1
# [14] = system: PPARg DBDmut IVT, anti-PPARg (DBD mutation: PPARg1 K132A/R137A, NR concentration 270 nM)
# Summary of the method: as §1
# [15] = system: PPARg homodimer (NR concentration 180 nM)
# Summary of the method: as §1
# [16] = system: PXR:RXRa (NR concentration 270 nM, RXRa partner concentration 90 nM)
# Summary of the method: as §1
# [17] = system: PXR homodimer (NR concentration 270 nM)
# Summary of the method: as §1
# [18] = system: RARa:RXR (NR concentration 270 nM, RXRa partner concentration 90 nM)
# Summary of the method: as §1
# [19] = system: RARa homodimer (NR concentration 270 nM)
# Summary of the method: as §1
# [20] = system: RARb:RXRa (NR concentration 270 nM, RXRa partner concentration 90 nM)
# Summary of the method: as §1
Sequence,PBM binding z-score [1],PBM binding z-score [2],PBM binding z-score [3],PBM binding z-score [4],PBM binding z-score [5],PBM binding z-score [6],PBM binding z-score [7],PBM binding z-score [8],PBM binding z-score [9],PBM binding z-score [10],PBM binding z-score [11],PBM binding z-score [12],PBM binding z-score [13],PBM binding z-score [14],PBM binding z-score [15],PBM binding z-score [16],PBM binding z-score [17],PBM binding z-score [18],PBM binding z-score [19],PBM binding z-score [20]
CAGTCTAGGTCAGGGCCAGTATAGGAGGAACGTT,1.52,1.1,-0.0547,0.856,-0.215,2.68,2.64,2.85,1,1.96,5.44,4.91,0.454,-0.134,1.53,0.376,0.305,1.2,0.439,3.48
ATTACAGGGTCATCGTAGGCCAGAGTACGCACAG,7.11,6.64,1.78,4.65,2.02,6.2,7.1,6.16,2.72,5.18,2.45,4.43,2.06,2.49,4.05,5.5,1.66,5.52,1.45,4.45
CGGCCAAGGTCATAGGAGGTCAGTGAAGACAGAT,7.73,7.58,4.26,6.03,0.344,5.82,5.92,5.6,2.38,4.77,2.94,4.46,-0.828,-0.774,4.97,6.76,3.6,5.88,1.82,5.29
CCTCGGAGGACAACAGGAGGTCACAGCTGCCAGA,2.75,3.93,3.82,2.82,-0.268,3.42,1.76,2,-0.188,1.1,0.582,1.67,-1.61,-1.12,2.8,4.2,0.604,4.69,0.924,3.35
TCTCGGAGGATACGAAGGTCAGAGCTTTCCAGAG,0.399,0.672,-0.0784,0.653,-1.33,1.55,0.177,1.23,1.89,1.51,1.14,0.245,-1.41,-1.19,0.218,1.09,-0.447,1.64,-0.378,2.33
TAGCCTAGGTCATTTAGGGGCCAGTATAGAAAGC,4.42,4.04,0.996,3.09,1.69,3.41,1.46,2.15,0.169,1.49,1.79,2.38,0.515,-0.286,1.87,2.34,-0.166,3.45,-0.429,3.6
CAAGCTAGGTCACGAAAGGTCAAAGTCGAATGAC,7.45,8.14,8.09,7.63,2.75,6.5,7.39,7.14,4.23,6.31,5.1,6.14,2.17,-0.0947,7.93,7.36,3.04,7.85,4.08,5.61
ACAGACATGTGATGAAGGTAACTCAGGCTATCAT,0.000592,-0.0384,-0.258,-0.35,-0.283,-0.131,0.611,-0.0726,-0.0978,0.0328,-0.334,0.139,0.595,0.868,-0.0569,-0.448,-0.319,-0.161,-0.142,-0.338
ACTCGCAGGCCAAGGGTCACTCAAGATTAGTCCG,2.83,3.23,0.261,2.88,-0.377,4.4,5.6,6.01,4.12,5.92,0.79,2.88,-0.175,0.18,2.03,3.45,-0.231,4.23,0.673,3.6
ACAGACAGGTGCGTGAAGGTAACTCAGCTGGACG,-0.446,-0.525,-0.81,-0.869,-0.883,-0.268,0.476,-0.586,-0.564,-0.492,-0.935,-0.58,0.0563,-0.077,-0.238,-0.583,-0.495,-0.585,-0.862,-0.307
GCTTACGGGTCAAAGGTTATACCATGAATAGAAT,7.48,5.87,0.778,5.87,0.759,7.21,11.2,9.29,9.29,10.3,4.59,6.16,1.82,1.93,2.73,6.11,0.691,8.2,0.701,4.64
TCGAGTAGGTTACCAATTGGGCATTCAGCTTTCT,0.0774,0.268,-0.567,0.437,-0.954,0.973,-0.0221,1.3,0.909,1.06,3.77,2.73,-0.446,-0.0338,-0.44,0.0575,-0.745,0.253,-0.895,0.606
CTCGAAAGGTCGGGCTCAGGTGAGTATACCAAAC,3.1,2.11,-0.238,1.9,0.116,3.25,0.671,1.88,-0.168,0.853,0.601,1.13,0.0395,-0.176,1.13,1.64,-0.297,2.71,0.232,3.36
TGAATGAGGGTATAAGATCAGGGAACGTTGCAAA,0.413,0.344,-0.145,0.00334,0.501,0.874,0.576,1.23,1.11,0.839,0.322,0.573,0.938,0.423,0.497,0.178,0.202,0.234,-0.0465,0.303
CCTATTAGTGGACCATAAGGGCAACCGAAGCTCG,0.107,0.131,0.000985,0.0463,0.134,0.591,0.711,1.08,0.116,0.489,1.43,0.991,0.0446,-0.555,0.856,0.215,0.612,0.424,0.803,1.22
CCTATTAGTTGACCATAAGGGCAATCGAAGCTCG,0.68,0.259,0.71,0.623,0.695,0.456,0.434,0.366,0.122,0.461,0.549,0.361,0.362,0.72,1.56,0.609,0.878,0.531,2.18,1.38
TCTTGTAGATCGAGCAGGTTAAGAAAGCCTGAGT,-0.145,0.0215,-0.393,0.284,-0.755,0.628,-0.657,1.17,2.46,1.69,1.19,-0.156,0.439,0.279,0.237,0.342,-0.0974,0.496,-0.293,-0.102
ATCGAAAAGTCGACGAGGTGAGTATACACCGTTT,0.048,-0.0396,-0.471,0.0525,-0.29,0.426,0.914,0.0655,0.0856,-0.125,-0.448,0.432,0.0649,0.51,-0.218,0.103,-0.0447,0.451,-0.121,0.388
AGTCAAAGTTCGGGACGAGGTAACGTAAAGCACG,0.65,0.402,-0.198,0.242,-0.3,1.08,1.85,2.33,0.491,1.33,-0.421,0.748,0.226,-0.0246,0.441,0.716,0.0422,0.869,-0.0634,1.86
ACTATTAGTTGAGAGGAGGGCAACCGATAGGTTG,0.181,-0.0431,0.0481,-0.187,0.248,0.335,0.512,0.15,0.176,0.106,0.402,0.862,0.559,0.202,0.333,0.447,0.403,0.168,0.97,0.991
TCTTGTAGATCAGCCGGTTAAGAAAGCTGGCCAA,-0.161,0.143,-0.223,0.0561,-0.394,0.168,-0.791,1.24,2.52,1.74,1.7,-0.0533,-0.491,0.198,-0.81,-0.0108,-0.447,0.0162,-0.458,-0.316
TCGAGTAGGTTAGTCGGGGCATTGAGCCAACATA,-0.211,-0.326,-0.78,0.048,-1.23,0.416,-0.175,0.835,1,0.777,2.07,2.19,-0.804,-1.03,-0.25,-0.121,-0.392,0.186,-0.979,0.355
CGTGCAAGGTCATAGGAGGTCAGTGAAGACAGAT,7.84,7.38,4.92,6.31,1.2,5.98,6.01,6.37,2.92,5.01,3.54,4.74,1.77,-0.0772,4.07,7.21,4.19,6.63,2,5.41
CGTCCAAGGTCAATGCTAGGTCAGTGCAAGCATT,6.7,5.58,2.83,4.07,0.975,4.94,3.6,4.26,0.996,3.23,3.46,3.77,-0.816,-0.276,4.69,4.69,1.57,5.52,1.48,5.25
TCGAGTAGGTTAGTGGGGGCATTCAGCCAACATA,1.28,1.52,0.619,3.73,6.59,2.68,2.05,3.03,1.76,2.53,3.24,4.33,4.17,4.96,1.66,2.68,1.78,1.76,0.673,1.39
ATCGAAAGGTCGAAGGTGAGTATCCCCACCCGAA,3.99,3.46,0.139,2.58,0.489,4.42,4.5,4.68,2.04,3.58,0.0448,2.14,0.338,0.675,1.12,2.87,-0.31,3.89,0.365,3.68
GCTGCTAGGTCAGGTTGGTCAGCTCACGGGTACG,1.27,0.883,-0.243,0.696,-0.186,1.57,0.553,0.724,-0.171,0.333,3.01,2.19,-0.391,-0.956,0.943,0.37,0.00075,0.901,0.262,3.26
CCTACTGGGCCATCAGCTCATTGATATCAACGTT,-0.649,-0.431,-0.409,-0.655,-0.446,-0.141,0.457,0.344,-0.273,0.098,3.97,3.36,-0.394,-0.205,-0.413,-0.673,-0.788,-0.689,-0.576,-0.0601
ATCTCTAGGTAAGACTCACTTCAGTGAAGAACGC,0.0875,0.0793,-0.134,0.11,0.863,0.00782,0.276,0.0551,0.479,0.192,1.59,1.19,0.772,1.01,0.77,-0.228,0.171,-0.265,0.334,-0.0456
